# Test results taken from publication PMC12136788.
# In all, about 5,800 sequences were measured (“enrichment r”: median about 0.68, highest 2% from about 11 on). The sample holds the highest values, similar sequences and a random draw of the others, so the mix is not that of the screen.
# T1: UNK ZnF1-6 (called full-length) (human, UniProt Q9C0B0 30-357)
# T1 sequence: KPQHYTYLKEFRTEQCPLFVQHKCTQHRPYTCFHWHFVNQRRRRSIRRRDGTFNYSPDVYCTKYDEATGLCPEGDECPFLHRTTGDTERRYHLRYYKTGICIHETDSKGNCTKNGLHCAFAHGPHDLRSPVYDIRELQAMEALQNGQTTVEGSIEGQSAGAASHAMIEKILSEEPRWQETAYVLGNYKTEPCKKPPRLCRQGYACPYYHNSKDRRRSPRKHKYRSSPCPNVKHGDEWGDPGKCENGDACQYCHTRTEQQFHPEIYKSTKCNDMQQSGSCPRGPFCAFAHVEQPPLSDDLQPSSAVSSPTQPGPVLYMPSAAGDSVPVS
# B1: chr2:96301550:96301651:-|CDS|ENSG00000144028|msi1|FALSE|unique (ssRNA)
# RNA: GGGAGUUCUACAGUCCGACGAUCAAGGCGAAAGGAGAUUGACCUGCUGCUGGGUCAAACAGAUGAUACCAGAUACCAUGUGCUAGUGAACCUGGGCAAAAAGAUCACAGACUAUGGUGGAGAUAAGGAAAUCCAAAAUAUGGGCAACAGAGGAUUGAGCAUCA
# B2: chr7:76302746:76302847:+|CDS|ENSG00000106211|unk|total|mutant (ssRNA)
# RNA: GGGAGUUCUACAGUCCGACGAUCGUCCCCUUCUCGCUCCUGCGGGGCCCCAGCUGGGACCCCUUCCGCGACUGGUACCCGCACCGCCGCCUCUUCGACCAGGCCUUCGGGCUGCCCCGGCUGCCGGAGGAGUGGUCGCAGUGGCAACAGAGGAUUGAGCAUCA
# B3: chr7:56101660:56101848:-|3pUTR|ENSG00000106153|msi1|total|mutant (ssRNA)
# RNA: GGGAGUUCUACAGUCCGACGAUCUGGAGAGAUGGAAAAUCAGCUCUCAUAACUAAGUUAAUUCCGUAUAAAAACCGAAUUGACCGUGAGGGUAUAAAGUGUAACCAUCAGUUAAACCUCUCCUGUCAUUCCUGGCUUCCUUGCCAACAGAGGAUUGAGCAUCA
# B4: chr11:2928445:2928542:-|3pUTR|ENSG00000181649|msi1_unk|FALSE|overlapping (ssRNA)
# RNA: GGGAGUUCUACAGUCCGACGAUCAUUGGACUAUCUAAUAUCUAUGUAUUUAUUUCGCUGGUUCUUUGUAGUCACAUAUUUUAUAGUCUUAAUAUCUUGUUUUUGCAUCACUGUGCCCAUUGCAAAUAAAUCACUUGGCCAGUUCAACAGAGGAUUGAGCAUCA
# B5: ENSG00000070961:be:win_1401|CDS|ENSG00000070961|bound_else_gene|NA|bound_elsewhere_windowed (ssRNA)
# RNA: GGGAGUUCUACAGUCCGACGAUCAAAUGCUACAGCUAUUUGUUCAGAUAAAACAGGAACUUUGACAAUGAACAGAAUGACAGUCGUUCAAGCUUACAUAAAUGAAAAACAUUAUAAAAAGGUUCCUGAACCAGAAGCUAUUCCCAACAGAGGAUUGAGCAUCA
# B6: chr1:52238154:52238269:+|CDS|ENSG00000157077|unk|total|mutant (ssRNA)
# RNA: GGGAGUUCUACAGUCCGACGAUCUCUGACCGUCCCGCCAGUGUCUGUUCCCCUUCACAAUUAAAGGAUGACGGAAGUACCGGCCGAGACCCCUCCAUGUCUGCGAUUACAAGUUUAACGGUUGAUUCAGUAAUCUCAUCCCAGCAACAGAGGAUUGAGCAUCA
# B7: chr2:88557131:88557241:-|3pUTR|ENSG00000172071|msi1|total|mutant (ssRNA)
# RNA: GGGAGUUCUACAGUCCGACGAUCGAGGACAAGCCGCACAAACUGUAUAACGGUUUAUGUCCGCCGUUUUACCGUCCUAUUUGCCGCAUUCAACCGCUUUAUUCCUCCGAUGGUUCCCGGGUGGGUUUACAGCUUUUUGUACUUCAACAGAGGAUUGAGCAUCA
# B8: ENSG00000107863:be:win_3701|CDS|ENSG00000107863|bound_else_gene|NA|bound_elsewhere_windowed (ssRNA)
# RNA: GGGAGUUCUACAGUCCGACGAUCUCUUCACAAAUGAUAAAUAUGCUGAUUUUAUUGAAGCCAAUCGUAAAGAAGAUCCUCUAGAUCGUCUGAAAACAUUAAAAAGACUAAUUCACGAUUUGCCUGAACAUCAUUAUGAAACACCAACAGAGGAUUGAGCAUCA
# B9: ENSG00000112365:stop:overlap|stop_codon|ENSG00000112365|stop_codon|NA|stop_codon (ssRNA)
# RNA: GGGAGUUCUACAGUCCGACGAUCUCUACACACUGGCAAGAAGCCUUUCUCCUGCCCUGAGUGUAACUUACAGUUUGCUCGCUUAGACAACUUGAAGGCUCACUUGAAAAUUCAUAGCAAGGAGAAGCAUGCUUCAGAUGCCAGCAACAGAGGAUUGAGCAUCA
# B10: chr10:30820206:30820444:-|three_prime_utr|ENSG00000183621|control|control|control (ssRNA)
# RNA: GGGAGUUCUACAGUCCGACGAUCCUUAUCUAAUCUCCAAAUGAAGAAUGGGCCCAUCUGACAUAUCCUAUGAGCACAAAGCUUAGGGGACUCUUCACCGAAACCUAGACAAAUAUUUGAAUGCAUUUUUUUUUUUUUUUUUUGCAACAGAGGAUUGAGCAUCA
# B11: chr8:65707876:65707977:+|CDS|ENSG00000066855|unk|FALSE|unique (ssRNA)
# RNA: GGGAGUUCUACAGUCCGACGAUCCCUGCUGCCCUCAUAGCAGAGGCUCUGAAAAAGAAAUUUGCUUAUCGGUAUCGAAGUGAUAGCCAAGAUGAAGUUGAAAAAGGAAUUCCAAAGUCUGAAUCAGAGGCCACCUCAGAGAGACAACAGAGGAUUGAGCAUCA
# B12: chr5:43486917:43487111:-|CDS|ENSG00000172244|control|control|control (ssRNA)
# RNA: GGGAGUUCUACAGUCCGACGAUCUUAUAAACCAGGAUCUUCAGAAACCUUGCUAGGAGAAGUUAAUGAAAAUAGAGUAUCAAUAGCAUUGAAAAAAACCUCUGAAAUCCUUCACGAUAUUGACUGUCUUCUAUCAAACUCUAACAACAGAGGAUUGAGCAUCA
# B13: ENSG00000066933:stop:overlap|stop_codon|ENSG00000066933|stop_codon|NA|stop_codon (ssRNA)
# RNA: GGGAGUUCUACAGUCCGACGAUCAUAGCUCAGAGAAUUUGAAUAUGGAGUCUGAAUAUGCUAUCUCUGAGAAAUCAGAAGCUUAGCCCUUAGCUCCCUGAAGACAGCUGGCAAGUCUGAACCUUCCAGCAAGUUGCGAAAGCACAACAGAGGAUUGAGCAUCA
# B14: chr10:113908677:113908778:+|3pUTR|ENSG00000196865|unk|FALSE|bound_elsewhere (ssRNA)
# RNA: GGGAGUUCUACAGUCCGACGAUCAGCUAUGCUCCUUACUUACUUCUUUUAUUAUAAACAAAUUCCUUUGCUUUGGCUGAUACUAGCUGAGUCAUUGAUCAUCAUUGGUACCAUGAUAUUGUAAUCUAUGCUGCUAUUUGGCACCAACAGAGGAUUGAGCAUCA
# Molecular target: T1, UNK ZnF1-6 (called full-length)
# Experiment: nsRBNS (natural sequence RNA bind-n-seq); RBNS binding buffer (assumed for nsRBNS): 25 mM Tris pH 7.5, 150 mM KCl, 3 mM MgCl2, 0.01% Triton X-100, 500 ug/ml BSA, 20 U/ml SUPERase-In, 4 C; UNK is unkempt and MSI1 is Musashi-1; names of the RNAs are library labels; protein concentration not given here; high values mean tight binding
row,Binder,binding signal [enrichment R]
1,B1,0.578
2,B2,2.16
3,B3,0.253
4,B4,5.74
5,B5,0.274
6,B6,0.482
7,B7,0.471
8,B8,0.382
9,B9,0.948
10,B10,27.7
11,B11,0.424
12,B12,0.69
13,B13,15.4
14,B14,3.85
